Data taken from PubChem BioAssay (NCATS).
Records with an inconclusive call do not appear. Where a call stands in place of a potency, no number is given. A number with no mark means an inactive call. Active and inactive are the calls of the source. Calls follow the shape of the dose curve; as a rule, active = well fitted curve in the direction sought with a large enough effect; inconclusive = small, poorly fitted or top-dose-only effect, or another doubt; inactive = no such curve, though single readings can be large; an effect the other way counts as inactive or inconclusive.

Tests used:
HEK293T [1] = assay: qHTS assay to identify novel small-molecules to repurpose for Merkel cell carcinoma treatment (AID 1296009); conditions: MCC and control cell lines, CellTiter-Glo viability, 72 h; at 44.8 µM (top of the series) unless noted; also: nearly all actives have a fitted effect of over 60% in size
Summary of the method: (§1)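 qHTS format: cells treated with library compounds in DMSO across 8 (NPC) or 11 (MIPE) concentrations. Readout after 72 hr at 37 degree celsius was CellTiter-Glo luminescence.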

MCC-13 = assay: as above; conditions: MCC and control cell lines, CellTiter-Glo viability, 72 h; series mostly up to 46 µM
Summary of the method: as §1

MCC-26 = assay: as above; conditions: MCC and control cell lines, CellTiter-Glo viability, 72 h; series mostly up to 46 µM
Summary of the method: as §1

MKL-1 = assay: as above; conditions: MCC and control cell lines, CellTiter-Glo viability, 72 h; series mostly up to 46 µM
Summary of the method: as §1

MKL-2 = assay: as above; conditions: MCC and control cell lines, CellTiter-Glo viability, 72 h; series mostly up to 46 µM
Summary of the method: as §1

UISO = assay: as above; conditions: MCC and control cell lines, CellTiter-Glo viability, 72 h; series mostly up to 46 µM
Summary of the method: as §1

WaGa = assay: as above; conditions: MCC and control cell lines, CellTiter-Glo viability, 72 h; series mostly up to 46 µM
Summary of the method: as §1

C33A = assay: Primary qHTS to identify gynecologic anti-cancer compounds using libraries of approved drugs and bioactive compounds (AID 1345084); conditions: Gynecologic cancer cell panel viability, ATPlite luminescence, 48 h; series mostly up to 57.5 µM; also: nearly all actives have a fitted effect of over 55% in size; also: potency is read from the fitted curve at half-maximal effect
Summary of the method: (§2)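 Cells, 1,000 per well, were allowed to settle for 16 h at 37 C before compound addition. Five concentrations were tested for 48 h, and viability was read by ATPlite luminescence after 15 min at room temperature.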

CAOV3 = assay: as above; conditions: Gynecologic cancer cell panel viability, ATPlite luminescence, 48 h; series mostly up to 57.5 µM
Summary of the method: as §2

CASKI = assay: as above; conditions: Gynecologic cancer cell panel viability, ATPlite luminescence, 48 h; series mostly up to 57.5 µM
Summary of the method: as §2

Es-2 = assay: as above; conditions: Gynecologic cancer cell panel viability, ATPlite luminescence, 48 h; series mostly up to 57.5 µM
Summary of the method: as §2

HeLa = assay: as above; conditions: Gynecologic cancer cell panel viability, ATPlite luminescence, 48 h; series mostly up to 57.5 µM
Summary of the method: as §2

Hek293T [2] = assay: as above; conditions: Gynecologic cancer cell panel viability, ATPlite luminescence, 48 h, control line for the selectivity index; series mostly up to 57.5 µM
Summary of the method: as §2

JEG-3 = assay: as above; conditions: Gynecologic cancer cell panel viability, ATPlite luminescence, 48 h; series mostly up to 57.5 µM
Summary of the method: as §2

OV90 = assay: as above; conditions: Gynecologic cancer cell panel viability, ATPlite luminescence, 48 h; series mostly up to 57.5 µM
Summary of the method: as §2

PA-1 = assay: as above; conditions: Gynecologic cancer cell panel viability, ATPlite luminescence, 48 h; series mostly up to 57.5 µM
Summary of the method: as §2

SKOV3 = assay: as above; conditions: Gynecologic cancer cell panel viability, ATPlite luminescence, 48 h; series mostly up to 57.5 µM
Summary of the method: as §2

Tov-21-G = assay: as above; conditions: Gynecologic cancer cell panel viability, ATPlite luminescence, 48 h; series mostly up to 57.5 µM
Summary of the method: as §2

Tov112D = assay: as above; conditions: Gynecologic cancer cell panel viability, ATPlite luminescence, 48 h; series mostly up to 57.5 µM
Summary of the method: as §2

NIH3T3 = assay: qHTS assay to identify novel small-molecules to repurpose for Merkel cell carcinoma treatment (AID 1296009); conditions: MCC and control cell lines, CellTiter-Glo viability, 72 h; at 44.8 µM (top of the series) unless noted; also: nearly all actives have a fitted effect of over 60% in size
Summary of the method: as §1

Row | Structure (SMILES) | outcome (HEK293T [1]) | Potency (MCC-13) | Potency (MCC-26) | Potency (MKL-1) | Potency (MKL-2) | Potency (UISO) | Potency (WaGa) | Potency (C33A) | Potency (CAOV3) | Potency (CASKI) | Potency (Es-2) | Potency (HeLa) | Potency (Hek293T [2]) | Potency (JEG-3) | Potency (OV90) | Potency (PA-1) | Potency (SKOV3) | Potency (Tov-21-G) | Potency (Tov112D) | outcome (NIH3T3)
1 | COc1ccc(Cl)cc1C(=O)NCCc1ccc(S(=O)(=O)NC(=O)NC2CCCCC2)cc1 | inactive | inactive | inactive | inactive | inactive | inactive | inactive | inactive | inactive | inactive | inactive | inactive | inactive | inactive | inactive | inactive | inactive | inactive | inactive | 
2 | NCCNCCNCCN | inactive | inactive | inactive | inactive | inactive | inactive | inactive | inactive |  | inactive | inactive | inactive | inactive | inactive | inactive | inactive | inactive | inactive | inactive | 
3 | Oc1cn2c(n1)Nc1ccc(Cl)c(Cl)c1C2 | inactive [at 17.4 µM] | inactive | inactive | inactive | inactive | inactive | inactive | inactive |  | inactive | inactive |  |  | inactive | inactive | 355 nM (active) | inactive | inactive | inactive | inactive [at 17.4 µM]
4 | C[C@@H]1C[C@H]2[C@@H]3C[C@H](F)C4=CC(=O)C=C[C@]4(C)[C@@]3(F)[C@@H](O)C[C@]2(C)[C@@]1(O)C(=O)CO | inactive | inactive | inactive | inactive | inactive | inactive | inactive | inactive | inactive | inactive | inactive | inactive | inactive | inactive | inactive | inactive | inactive | inactive | inactive | 
5 | Nc1ccc(S(=O)(=O)NC(=O)c2ccccc2)cc1 | inactive | inactive | inactive | inactive | inactive | inactive | inactive | inactive | inactive | inactive | inactive | inactive | inactive | inactive | inactive | inactive | inactive | inactive | inactive | 
6 | Cc1cc(CC(=O)O)n(C)c1C(=O)c1ccc(Cl)cc1 | inactive | inactive | inactive | inactive | inactive | inactive | inactive | inactive | inactive | inactive | inactive | inactive | inactive | inactive | inactive | inactive | inactive | inactive | inactive | 
7 | O=S(=O)(O)c1cc(I)c(O)c2ncccc12 | inactive | inactive | inactive | inactive | inactive | inactive | inactive | inactive | inactive | inactive | inactive | inactive | inactive | inactive | inactive | inactive | inactive | inactive | inactive | 
8 | CC(O)COc1ccccc1 (stereo unspecified) | inactive | inactive | inactive | inactive | inactive | inactive | inactive | inactive | inactive | inactive | inactive | inactive | inactive | inactive | inactive | inactive | inactive | inactive | inactive | 
9 | CC1(C)CO[C@@H](CC(=O)O)CN1 | inactive | inactive | inactive | inactive | inactive | inactive | inactive | inactive | inactive | inactive | inactive | inactive |  | inactive | inactive | inactive | inactive | inactive | inactive | 
10 | O=C1c2c(O)cccc2Cc2cccc(O)c21 | inactive | inactive | inactive | inactive | inactive | inactive | inactive | inactive | inactive | inactive | inactive | inactive | inactive | inactive | inactive | inactive | inactive | inactive | inactive | 
11 | CC[C@@]1(c2ccccc2)NC(=O)N(C)C1=O | inactive | inactive |  | inactive | inactive | inactive | inactive | inactive | inactive | inactive | inactive | inactive | inactive | inactive | inactive | inactive | inactive | inactive | inactive | 
12 | Nc1ccc(S(=O)(=O)Nc2ccc(Cl)nn2)cc1 | inactive | inactive |  | inactive | inactive | inactive | inactive | inactive | inactive | inactive | inactive | inactive | inactive | inactive | inactive | inactive | inactive | inactive | inactive | 
13 | CCOc1nc2cccc(C(=O)O)c2n1Cc1ccc(-c2ccccc2-c2nn[nH]n2)cc1 |  | inactive | inactive | inactive | inactive | inactive | inactive | inactive | inactive | inactive | inactive | inactive | inactive | inactive | inactive | inactive | inactive | inactive | inactive | inactive
